Data from PubChem BioAssay AID1851 (National Center for Advancing Translational Sciences (NCATS), 2009).
The whole screen tested about 16,000 compounds, of which about 5,700 (36%) were called active. About 24% were inconclusive and are not listed. The list shows a part of the results. A number with no mark means an inactive call. Calls follow the shape of the dose curve; as a rule, active = well fitted curve in the direction sought with a large enough effect; inconclusive = small, poorly fitted or top-dose-only effect, or effect the other way; inactive = no such curve, though single readings can be large or run the other way.

Each compound was assayed against Cytochrome P450 1A2 (Homo sapiens) (UniProt P05177) (assay: Cytochrome panel assay with activity outcomes). Settings: recombinant CYP, pro-luciferin dealkylation, luminescence, p450-cyp1a2; series mostly up to 57.1 µM.
Sequence of Cytochrome P450 1A2 (Homo sapiens) (P05177 whole entry, looked up): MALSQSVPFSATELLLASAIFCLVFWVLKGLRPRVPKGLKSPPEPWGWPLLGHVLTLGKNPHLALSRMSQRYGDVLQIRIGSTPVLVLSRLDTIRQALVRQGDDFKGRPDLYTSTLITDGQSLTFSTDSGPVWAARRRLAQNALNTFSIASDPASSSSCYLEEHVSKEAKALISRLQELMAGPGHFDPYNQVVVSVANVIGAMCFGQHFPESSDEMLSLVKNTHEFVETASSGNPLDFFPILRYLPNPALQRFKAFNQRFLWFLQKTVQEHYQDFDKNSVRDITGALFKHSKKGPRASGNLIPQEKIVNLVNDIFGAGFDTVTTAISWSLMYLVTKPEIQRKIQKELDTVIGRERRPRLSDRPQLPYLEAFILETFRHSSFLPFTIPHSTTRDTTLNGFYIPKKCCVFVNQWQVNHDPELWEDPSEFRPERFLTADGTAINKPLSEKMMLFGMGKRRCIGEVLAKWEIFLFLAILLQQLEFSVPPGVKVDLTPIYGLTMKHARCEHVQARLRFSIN
% is scaled to controls: 0 for no effect and ±100 for the full control effect.

Structure (SMILES) | AC50 | activity, negative = inhibition
COCCNc1ncnc2ccc(-c3cccc(NS(C)(=O)=O)c3)cc12 | 0.794 µM (active) | 
COCC(=O)N1CCC2(CCCN(Cc3ccccc3)C2)CC1 | inactive | 
C/C(=N/O)[C@@H]1C[C@H](CC(=O)O)C1(C)C |  | -2.9% [at 11.4 µM]
COc1ccc(N2CC(C(=O)Nc3cc(C)on3)CC2=O)cc1 (stereo not given) | inactive | 
O=C(OCc1nnc(-c2ccccc2)o1)c1ccc2c(c1)OCCO2 | 2.51 µM (active) | 
Cc1oc(-c2ccccc2F)nc1CSCC(=O)NCc1ccc2c(c1)OCO2 | 1.58 µM (active) | 
CCN1CNC(=S)N(c2cc(C)ccc2C)C1 | inactive | 
C[C@@H]1C[C@H]2[C@H]3C[C@@H](F)C4=CC(=O)C=C[C@]4(C)[C@@]3(Cl)[C@@H](O)C[C@@]2(C)[C@@H]1C(=O)COC(=O)C(C)(C)C | inactive | 
Cc1ccc(OCC(=O)NNC(=O)c2cccnc2)cc1 | inactive | 
Cc1ccc(/C=N/NC(=O)c2cccs2)cc1[N+](=O)[O-] | 2.24 µM (active) | 
CCOC(=O)c1cc2c(=O)n3ccccc3nc2n(CCCOC)c1=NC(C)=O | 12.6 µM (active) | 
CN(C)c1ncc2nc(-c3cccs3)c(=O)n(-c3ccccc3)c2n1 | 31.6 µM (active) | 
COc1cc(C(=O)NC(=S)Nc2ccc(Cl)c(C(=O)O)c2)cc(OC)c1OC | inactive | 
CCNc1ncc2nc(-c3cccs3)c(=O)n(CCC#N)c2n1 | 3.16 µM (active) | 
CC(C)NC[C@@H](O)c1ccc(O)c2ncccc12 |  | -12.1% [at 2.29 µM]
O=C1O[C@H](CN2CCOCC2)CN1/N=C\c1ccc([N+](=O)[O-])o1 | inactive | 
Cc1ccccc1NC(=O)c1cnc(Nc2nc3ccccc3s2)nc1C | inactive | 
CSc1nc2c(c(C(F)(F)F)n1)CC(C)CC2 (stereo not given) | 25.1 µM (active) | 
Cc1ccc(C(=O)COC(=O)c2ccccc2N2C(=O)C3C4CCC(C4)C3C2=O)cc1C (stereo not given) | inactive | 
CCCCC[C@H](CC(=O)NO)C(=O)N[C@@H](C(=O)N1CCC[C@H]1CO)C(C)C | inactive | 

Structure (SMILES) | AC50 | activity, negative = inhibition
Cc1onc(-c2c(Cl)cccc2Cl)c1C(=O)Nc1ccc2c(c1)OCO2 | 3.16 µM (active) | 
Cc1nn(-c2nc3ccccc3[nH]2)c(N)c1-c1ccc(Cl)cc1 | 5.62 µM (active) | 
O=C(Nc1ccc(Cl)cc1)OCCn1nnnc1C(c1ccccc1Cl)N1CCOCC1 (stereo not given) | 15.8 µM (active) | 
CCOc1cc(/C=N/NC(=O)CN2CCCCC2)ccc1OCc1ccccc1 | inactive | 
Cc1ccc(C(=O)O[C@@H](C(=O)O)[C@@H](OC(=O)c2ccc(C)cc2)C(=O)O)cc1 (tested in a mixture with another compound) | inactive | 
CC1(C)C2([N+](=O)[O-])CN3CC1([N+](=O)[O-])CN(C2)C3c1ccccc1 (stereo not given) | inactive | 
CNc1cc(OC)c(C(=O)N[C@@H]2CCN(Cc3ccccc3)[C@H]2C)cc1Cl | 31.6 µM (active) | 
C=C[C@H](N)CCC(=O)O | inactive | 
Cc1[nH]c2c(C)ccc(C)c2c1CC(=O)O | 3.16 µM (active) | 
CO[C@H]1COC(=O)[C@H]2CCCN2C(=O)C/C=C\[C@@H](C)[C@H](OC)COC(=O)[C@@H](OCc2ccccc2)/C=C\[C@@H]1C |  | -3.46% [at 11.4 µM]
CO[C@H]1[C@@H](OC(N)=O)[C@H](O)[C@@H](Oc2ccc3c(O)c(NC(=O)c4ccc(O)c(CC=C(C)C)c4)c(=O)oc3c2C)OC1(C)C | inactive | 
C[C@@H]1Cc2ccccc2N1NC(=O)c1ccc(Cl)c(S(N)=O)c1 (stereo not given in full) |  | -11.4% [at 25.6 µM]
COc1ccc(NC(=O)CSc2nc(-c3ccc(C)cc3)cc(C(F)(F)F)c2C#N)cc1 | inactive | 
COc1cc(C(=O)Nc2cc(C(F)(F)F)ccc2Cl)cc(OC)c1OC | 5.01 µM (active) | 
COc1cc2nc(N3CCN(C(=O)[C@@H]4CCCO4)CC3)nc(N)c2cc1OC | inactive | 
COC(=O)Nc1nc2ccc(C(=O)c3cccs3)cc2[nH]1 | 0.794 µM (active) | 
CCOC(=O)c1c(NC(=O)/C=C/c2ccc3c(c2)OCO3)sc(C)c1C | inactive | 
CC(C)(N=NC(C)(C)C(=N)N)C(=N)N |  | -4.86% [at 11.4 µM]
CN(Cc1ccco1)c1ccnc(-c2cccc(C#N)c2)n1 | 0.398 µM (active) | 
COCC(=O)N1CCC2(CC1)CCN(c1cccc(-c3ccccc3)c1)CC2 | 5.01 µM (active) | 

Structure (SMILES) | AC50 | activity, negative = inhibition
COc1ccc(CNc2ncncc2-c2ccccc2CN(C)C)c(OC)c1 | 15.8 µM (active) | 
CO[C@@H]1COC(=O)[C@H](COCc2ccccc2)NC(=O)C/C=C\[C@@H](C)[C@H](OC)COC(=O)[C@H](COCc2ccccc2)NC(=O)C/C=C\[C@H]1C |  | -19.7% [at 11.4 µM]
COc1cccc(-c2nc(NCCc3c[nH]c4ccc(OC)cc34)c3ccccc3n2)c1 | 1.58 µM (active) | 
CC(C)(C)N(NC(=O)c1ccccc1)C(=O)c1cccc(C(=O)N(NC(=O)c2ccccc2)C(C)(C)C)c1 | inactive | 
CCc1ccc(-c2ccc(C(=O)C(F)(F)F)[nH]2)cc1 | 1.12 µM (active) | 
Cc1ccc(C(c2ccc(C)o2)c2cccc([N+](=O)[O-])c2O)o1 | 11.2 µM (active) | 
Cc1cc(C)c(NC(=O)NC(=O)c2ccc(F)cc2)c(C)n1 | inactive | 
FC(F)(F)c1cc(Sc2ccccc2)nc(-c2ccccn2)n1 | 0.891 µM (active) | 
CCCCn1nnnc1SCC(=O)c1cc(Cl)ccc1OC | 4.47 µM (active) | 
COc1ccc(C2/C(=C(/O)c3ccccc3)C(=O)C(=O)N2CC(C)O)c(OC)c1 (stereo not given) | inactive | 
CCn1c(SCC(=O)OC)nnc1C1CCCCC1 | inactive | 
Nc1ncnc2c1ncn2CCCCC(=O)O |  | -3.15% [at 11.4 µM]
CCN(CCO)Cc1csc2cccc(Br)c12 | 11.2 µM (active) | 
Cn1c(=O)c2[nH]cnc2n(C)c1=O | inactive | 
CCCC1(C)Nc2ccccc2-c2nc3ccccc3n21 (stereo not given) | 8.91 µM (active) | 
NC(N)=N/N=C(\c1ccc(Cl)cc1)C1CC1 | 0.794 µM (active) | 
Cc1ccc(C)c(N(CC(=O)NC2CCCC2)C(=O)c2cc3cc4cccc(C)c4nc3s2)c1 | inactive | 
CSc1nc(N)c2ncn([C@@H]3O[C@@H](COP(=O)(O)OP(=O)(O)O)[C@@H](O)[C@H]3O)c2n1 | inactive | 
CCC1CCCCN1Cc1cc(OC)c(O)c([N+](=O)[O-])c1 (stereo not given) | inactive | 
COc1ccc(CCNC(=O)C2CCN(S(=O)(=O)c3cccc4nsnc34)CC2)cc1OC | inactive | 
